Compound activity: PubChem, University of Kansas High Throughput Screening Laboratory
Pf apPOL block = Pf-apPOL DNA polymerase inhibition; inhibition, % at 10 µM; AID 1794808; 210,000 tested, 0.25% active; Recombinant Pf-apPOL, molecular beacon fluorescence, 1.5 h
mHTT CaM bind = mHTT-calmodulin interaction abrogation. inhibition, % at 15 µM. AID 1671202. 190,000 tested, 3.6% active. P42858. AlphaScreen His-mHTT/GST-CaM binding, luminescence;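 also: 0% = both proteins with DMSO and 100% = one protein alone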
Target sequence (P42858 whole entry, looked up, stated change not applied): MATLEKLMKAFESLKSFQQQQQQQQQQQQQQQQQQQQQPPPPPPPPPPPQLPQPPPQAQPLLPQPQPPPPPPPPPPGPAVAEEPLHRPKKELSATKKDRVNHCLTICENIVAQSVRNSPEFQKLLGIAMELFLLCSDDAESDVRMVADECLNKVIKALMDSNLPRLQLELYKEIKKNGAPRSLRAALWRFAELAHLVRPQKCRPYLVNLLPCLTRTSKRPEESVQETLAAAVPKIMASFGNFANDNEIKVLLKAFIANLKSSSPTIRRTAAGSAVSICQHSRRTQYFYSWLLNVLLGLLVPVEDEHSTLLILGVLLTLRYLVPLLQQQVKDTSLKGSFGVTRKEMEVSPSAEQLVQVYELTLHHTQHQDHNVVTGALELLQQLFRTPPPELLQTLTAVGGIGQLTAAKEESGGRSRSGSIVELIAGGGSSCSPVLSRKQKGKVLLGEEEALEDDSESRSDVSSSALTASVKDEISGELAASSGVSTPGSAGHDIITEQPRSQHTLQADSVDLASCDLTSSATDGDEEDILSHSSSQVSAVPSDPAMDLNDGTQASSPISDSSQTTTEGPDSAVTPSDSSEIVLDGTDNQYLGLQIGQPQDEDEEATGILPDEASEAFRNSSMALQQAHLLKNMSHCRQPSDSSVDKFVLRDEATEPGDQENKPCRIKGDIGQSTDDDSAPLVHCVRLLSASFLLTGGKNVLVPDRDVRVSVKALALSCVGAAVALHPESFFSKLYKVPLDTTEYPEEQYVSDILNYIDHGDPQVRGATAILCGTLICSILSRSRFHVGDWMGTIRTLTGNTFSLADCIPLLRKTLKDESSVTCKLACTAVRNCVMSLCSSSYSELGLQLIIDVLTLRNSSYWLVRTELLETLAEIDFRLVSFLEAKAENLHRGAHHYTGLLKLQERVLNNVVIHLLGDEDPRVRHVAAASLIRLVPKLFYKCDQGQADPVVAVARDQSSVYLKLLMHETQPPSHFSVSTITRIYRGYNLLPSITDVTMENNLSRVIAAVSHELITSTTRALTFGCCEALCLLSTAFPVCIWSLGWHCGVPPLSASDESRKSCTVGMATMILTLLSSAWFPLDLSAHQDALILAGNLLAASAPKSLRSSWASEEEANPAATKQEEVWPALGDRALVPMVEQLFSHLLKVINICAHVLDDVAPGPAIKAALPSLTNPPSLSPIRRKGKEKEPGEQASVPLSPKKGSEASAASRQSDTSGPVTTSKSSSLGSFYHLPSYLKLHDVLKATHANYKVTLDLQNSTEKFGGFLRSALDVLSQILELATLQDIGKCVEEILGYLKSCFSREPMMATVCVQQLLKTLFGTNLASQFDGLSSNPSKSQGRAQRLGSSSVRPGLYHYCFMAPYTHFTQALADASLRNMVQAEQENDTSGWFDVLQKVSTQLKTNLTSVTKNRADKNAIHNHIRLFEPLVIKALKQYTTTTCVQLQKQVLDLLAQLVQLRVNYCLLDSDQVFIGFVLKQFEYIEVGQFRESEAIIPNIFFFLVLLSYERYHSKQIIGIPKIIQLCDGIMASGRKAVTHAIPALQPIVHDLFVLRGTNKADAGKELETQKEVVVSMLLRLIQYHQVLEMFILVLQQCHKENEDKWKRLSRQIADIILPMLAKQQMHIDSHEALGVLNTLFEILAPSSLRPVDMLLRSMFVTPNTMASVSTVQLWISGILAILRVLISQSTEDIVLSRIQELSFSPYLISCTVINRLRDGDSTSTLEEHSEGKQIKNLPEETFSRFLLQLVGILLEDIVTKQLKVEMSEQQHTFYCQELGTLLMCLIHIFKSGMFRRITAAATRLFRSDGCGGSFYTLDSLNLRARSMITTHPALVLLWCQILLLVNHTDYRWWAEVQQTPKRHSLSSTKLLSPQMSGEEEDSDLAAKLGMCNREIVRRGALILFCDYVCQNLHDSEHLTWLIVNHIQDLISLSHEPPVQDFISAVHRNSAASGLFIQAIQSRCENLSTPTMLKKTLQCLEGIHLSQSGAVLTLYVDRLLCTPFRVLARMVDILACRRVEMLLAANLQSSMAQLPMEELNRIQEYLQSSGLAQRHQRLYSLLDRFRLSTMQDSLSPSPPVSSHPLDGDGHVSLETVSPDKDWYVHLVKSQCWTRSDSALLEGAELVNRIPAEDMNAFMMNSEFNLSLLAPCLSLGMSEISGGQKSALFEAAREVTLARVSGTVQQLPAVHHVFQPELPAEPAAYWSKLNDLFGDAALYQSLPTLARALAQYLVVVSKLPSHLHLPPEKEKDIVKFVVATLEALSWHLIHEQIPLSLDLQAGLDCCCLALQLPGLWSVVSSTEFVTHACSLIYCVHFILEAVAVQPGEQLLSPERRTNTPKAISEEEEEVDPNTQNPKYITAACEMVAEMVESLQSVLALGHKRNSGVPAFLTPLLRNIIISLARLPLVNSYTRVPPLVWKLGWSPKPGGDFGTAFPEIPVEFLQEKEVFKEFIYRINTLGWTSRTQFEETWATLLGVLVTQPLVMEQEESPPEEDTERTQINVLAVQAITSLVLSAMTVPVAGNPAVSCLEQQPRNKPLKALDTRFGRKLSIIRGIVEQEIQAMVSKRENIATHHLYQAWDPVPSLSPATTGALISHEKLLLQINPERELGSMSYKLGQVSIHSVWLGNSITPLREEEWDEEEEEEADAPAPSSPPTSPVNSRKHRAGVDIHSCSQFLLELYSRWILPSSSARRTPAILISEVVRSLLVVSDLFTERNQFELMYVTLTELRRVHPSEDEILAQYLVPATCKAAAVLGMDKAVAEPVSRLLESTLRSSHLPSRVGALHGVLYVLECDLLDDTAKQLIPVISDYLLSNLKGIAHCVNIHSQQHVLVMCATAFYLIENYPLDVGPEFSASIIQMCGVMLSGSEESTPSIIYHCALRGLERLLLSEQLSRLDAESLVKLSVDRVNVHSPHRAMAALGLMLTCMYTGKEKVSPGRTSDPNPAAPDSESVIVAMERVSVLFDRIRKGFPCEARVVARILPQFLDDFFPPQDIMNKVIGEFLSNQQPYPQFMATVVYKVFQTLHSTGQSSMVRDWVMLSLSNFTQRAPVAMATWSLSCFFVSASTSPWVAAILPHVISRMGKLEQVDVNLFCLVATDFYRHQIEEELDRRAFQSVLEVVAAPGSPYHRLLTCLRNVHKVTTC
Numbers without * were called inactive; x = no result given. Most compounds without a hit are left out; they make up all but 3.6% or so of the library. Rule as the data show it: active = inhibition above about 50%; inactive = the rest.

SMILES | Pf apPOL block | mHTT CaM bind
Cc1ccc2c(c1)NC(c1cccc([N+](=O)[O-])c1)C1=C(CC(C)(C)CC1=O)N2 (configuration not stated) | -2 | 24
COCCNC(=O)C1(C)CCC(=O)N1c1ccc(F)cc1C (configuration not stated) | 4 | -2
O=C(Cc1ccc(F)cc1)Nc1nnc(C2CC(=O)N(c3ccc(F)cc3)C2)o1 (configuration not stated) | -1 | 80*
O=C(Nc1nc2c(s1)CN(C(=O)c1cnn(-c3ccccc3)n1)CC2)c1ccco1 | 6 | 53*
CC(=O)N1c2ccccc2NC2=C(C(=O)CC(c3ccco3)C2)C1c1cccs1 (configuration not stated) | -3 | 9
O=C(C1CC1)N1CCc2cc(S(=O)(=O)N3CCc4ccccc43)ccc21 | 8 | 11
COc1cccc(C=C2Oc3c(ccc4c3CN(C3CC3)CO4)C2=O)c1OC | -5 | 3
Cc1cc(Oc2ccc(C(F)(F)F)cc2NC(=O)C(Cl)(Cl)Cl)cc(C)c1Cl | -3 | x
Cc1cc(C)c(NC(=O)c2ccc(C)o2)c(C)c1 | 1 | 0
COc1ccc(OC)c(C2N(c3ccc(Cl)c(Cl)c3)C(=O)C3CCCN32)c1 (configuration not stated) | -2 | 100*
CC1C(=O)N(Cc2cn(CCC3OCCO3)nn2)CCS(=O)(=O)N1Cc1ccc(-c2cccc(CO)c2)cc1 (configuration not stated) | -5 | 15
O=[N+]([O-])c1ccc(Sc2nc3ccccc3o2)c([N+](=O)[O-])c1 | 2 | 12
O=C1CC(Sc2nnnn2-c2ccccc2)C(=O)N1c1ccc(Cl)c(Cl)c1 (configuration not stated) | -2 | 6
CCC1C(O)CC(c2ccccc2)NC1c1ccccc1 (configuration not stated) | 1 | -3
O=C(NCc1cc(F)cc(F)c1)C1CCN(c2cncnc2N2CCCCC2)CC1 | 6 | 7
COc1cccc(NC(=O)CSc2nnc(Cc3ccccc3)n2C)c1 | 0 | 73*
O=C(CCSc1ccccc1)NCCOc1ccc(-c2ccccn2)nn1 | 3 | 100*
CCn1c(N2CCC(C(=O)NCc3ccc4c(c3)OCO4)CC2)cc(=O)n(C)c1=O | -3 | 42
O=C(Nc1c(F)c(F)c(F)c(F)c1F)c1ccccc1 | -9 | -10
O=C(Nc1ccc(NC(=O)C2CCCC2)cc1)C1CCCC1 | -3 | 7
O=C1[C@H](Cc2ccccc2)NCCCC[C@@H](c2ccc(Cl)cc2)N1Cc1ccc(Cl)cc1 | -6 | 100*
O=C(NCc1cccs1)C1CCCN(c2ccc(-n3cccn3)nn2)C1 (configuration not stated) | -6 | 57*
CCN(CC)CCCC(C)Nc1c2ccc(Cl)cc2nc2ccc(OC)cc12 (configuration not stated) | 62* | x
CCN(CC)C(=O)CC[C@H]1CC[C@]2(CCCN(Cc3ccc(Br)cc3)C2)O1 | 0 | 9
Cc1ccc(Nc2nc(-c3ccc(F)cc3)cs2)cc1 | -5 | 35
SMILES | Pf apPOL block | mHTT CaM bind
O=C(CSc1nnc(-c2ccco2)c(-c2ccco2)n1)Nc1cccc([N+](=O)[O-])c1 | 4 | 98*
COc1cccc(CN2CCc3nc(Nc4ccc(F)cc4)ncc3C2)c1OC | -3 | 100*
Cn1c2ccc([N+](=O)[O-])cc2c2nc3ccccc3nc21 | -4 | 6
COc1ccccc1Oc1ccc2c(c1)C(=O)N(c1cccc3ncccc13)C2=O | -5 | 75*
O=C(CSc1cccc2cccnc12)c1ccc(F)cc1 | -8 | 5
CN1CCN(S(=O)(=O)c2cccc(F)c2)CC1c1ccc(F)cc1 (configuration not stated) | 0 | -3
CC1CCN(CC(O)COc2ccc3c(c2)CCC3)CC1 (configuration not stated) | -7 | -1
COc1ccccc1NC(=O)N1CCC(Cc2ccc(F)cc2)CC1 | 10 | -17
Cc1cc(-c2nnc(NC(=O)C(C)(C)Oc3ccc(Cl)cc3)o2)c(C)o1 | -136 | 98*
COc1ccc(O)c(C2Oc3ccccc3C3CC(c4cccs4)=NN32)c1 (configuration not stated) | 3 | 49
Cn1c(CN2CCN(C(=O)c3ccc(Br)o3)CC2)nc2ccccc21 | -4 | -3
COc1ccc(CNC(=O)c2ncn[nH]2)cc1 | -6 | 87*
O=C1C(=Cc2ccccc2F)Oc2cc(O)ccc21 | 1 | -6
COCc1cc(=O)[nH]c(NC(C)=O)n1 | -18 | x
Cc1nc(C(=O)Nc2ccccc2)c(C)n1C1CCN(S(C)(=O)=O)CC1 | -1 | 2
COc1ccc(C2Nc3ccccc3-c3nnc(SC)nc3O2)cc1O (configuration not stated) | -4 | -6
N#Cc1c(N)nc(SCC(=O)c2ccc(O)c(O)c2)c(C#N)c1-c1cccc(Cl)c1 | 4 | 85*
Cc1ccc(Nc2nc(-c3ccc4c(c3)OCO4)cs2)nc1 | -2 | 8
CCc1nn2cc(-c3ccc(Cl)cc3)nc2s1 | -8 | -9
CCOc1ccc(N(CC(=O)Nc2ccccc2OCC)S(C)(=O)=O)cc1 | -2 | 15
CC(C)S(=O)(=O)c1cccc(-c2nnc(NC(=O)c3ccc4c(c3)CCCC4)o2)c1 | -18 | 51*
CN(CC(=O)NC1CCCC1)S(=O)(=O)c1ccc2[nH]c3c(c2c1)CCCC3 | -6 | 18
OCCNc1nc(NCCc2cccs2)nc2c1cnn2-c1ccc(F)cc1 | -5 | 56*
O=[N+]([O-])c1ccc(Sc2cccs2)c([N+](=O)[O-])c1 | x | 64*
COc1cccc2c1OC1(CCC(C)CC1)N1N=C(c3cccs3)CC21 (configuration not stated) | -15 | 36
SMILES | Pf apPOL block | mHTT CaM bind
CCCC(=O)Nc1ccc(NC(=O)c2cccc(Cl)c2Cl)cc1 | 4 | 1
COCOCCn1cc(CN2CCS(=O)(=O)N(Cc3ccc(-c4ccc(F)cc4)cc3)C(C)C2=O)nn1 (configuration not stated) | 14 | 63*
CC(=O)N1CCN(CC(=O)N2N=C(c3cccc(C)c3)CC2c2ccc(C)cc2)CC1 (configuration not stated) | -5 | 82*
COc1cc(/C=C(\C#N)c2ccc([N+](=O)[O-])cc2)ccc1O | -2 | 38
Cn1ccc2c(N(Cc3ccccc3)Cc3ccccc3)cc3c(c21)C1CCC3C1 (configuration not stated) | -2 | 12
CCOC(=O)N1CCN(c2nc(-c3ccc(C)cc3)nc3ccccc23)CC1 | 2 | -8
Cc1ccc(NC(=O)C2CCc3nc(N4CCCCC4)ncc3C2)cc1 (configuration not stated) | -1 | -5
CN1C(=O)C(C)(C(=O)N2CCC(Cc3ccccc3)CC2)Oc2cccnc21 (configuration not stated) | -4 | 15
CCn1c(=O)c(N2CCN(C(=O)c3ccccc3F)CC2)nc2ccccc21 | -7 | -2
O=C(NCCNC(=O)c1ccc2c(c1)OCO2)c1ccc(NC(=O)C2CC2)cc1 | 1 | -9
O=C(NCc1ccc2c(c1)OCO2)c1cc(=O)c(OCc2ccc(F)cc2)co1 | 2 | -10
CC(C)(C)c1ccc(-c2nnc(-c3ccccc3[N+](=O)[O-])o2)cc1 | 4 | x
O=S(=O)(Nc1ccc(Cl)cn1)c1ccc2[nH]c3c(c2c1)CCCC3 | -2 | 55*
CCOc1ccc(Nc2nc(-c3sc(NC(C)=O)nc3C)cs2)cc1 | 8 | 64*
CN(C)C=CC(=O)c1cccc(Cl)c1F | -6 | x
COc1ccc(OCC(=O)Nc2cc(-c3nc4ncccc4o3)ccc2C)cc1 | -3 | 8
CCCCCNC(=O)c1ccc2c(c1)nc(C)n2-c1ccc(OC)cc1 | 35 | 23
